Screen size: about 47,000 compounds; about 2,000 (4.3%) were called active. The entries come from a sample that favours actives as a whole. Values without a mark were called inactive. Cut-off read from the data, not from the text of the source: active = inhibition above about 30%; inactive = the rest.

Ubiquitin carboxyl-terminal hydrolase 8 (Homo sapiens), sequence (P40818 whole entry, looked up): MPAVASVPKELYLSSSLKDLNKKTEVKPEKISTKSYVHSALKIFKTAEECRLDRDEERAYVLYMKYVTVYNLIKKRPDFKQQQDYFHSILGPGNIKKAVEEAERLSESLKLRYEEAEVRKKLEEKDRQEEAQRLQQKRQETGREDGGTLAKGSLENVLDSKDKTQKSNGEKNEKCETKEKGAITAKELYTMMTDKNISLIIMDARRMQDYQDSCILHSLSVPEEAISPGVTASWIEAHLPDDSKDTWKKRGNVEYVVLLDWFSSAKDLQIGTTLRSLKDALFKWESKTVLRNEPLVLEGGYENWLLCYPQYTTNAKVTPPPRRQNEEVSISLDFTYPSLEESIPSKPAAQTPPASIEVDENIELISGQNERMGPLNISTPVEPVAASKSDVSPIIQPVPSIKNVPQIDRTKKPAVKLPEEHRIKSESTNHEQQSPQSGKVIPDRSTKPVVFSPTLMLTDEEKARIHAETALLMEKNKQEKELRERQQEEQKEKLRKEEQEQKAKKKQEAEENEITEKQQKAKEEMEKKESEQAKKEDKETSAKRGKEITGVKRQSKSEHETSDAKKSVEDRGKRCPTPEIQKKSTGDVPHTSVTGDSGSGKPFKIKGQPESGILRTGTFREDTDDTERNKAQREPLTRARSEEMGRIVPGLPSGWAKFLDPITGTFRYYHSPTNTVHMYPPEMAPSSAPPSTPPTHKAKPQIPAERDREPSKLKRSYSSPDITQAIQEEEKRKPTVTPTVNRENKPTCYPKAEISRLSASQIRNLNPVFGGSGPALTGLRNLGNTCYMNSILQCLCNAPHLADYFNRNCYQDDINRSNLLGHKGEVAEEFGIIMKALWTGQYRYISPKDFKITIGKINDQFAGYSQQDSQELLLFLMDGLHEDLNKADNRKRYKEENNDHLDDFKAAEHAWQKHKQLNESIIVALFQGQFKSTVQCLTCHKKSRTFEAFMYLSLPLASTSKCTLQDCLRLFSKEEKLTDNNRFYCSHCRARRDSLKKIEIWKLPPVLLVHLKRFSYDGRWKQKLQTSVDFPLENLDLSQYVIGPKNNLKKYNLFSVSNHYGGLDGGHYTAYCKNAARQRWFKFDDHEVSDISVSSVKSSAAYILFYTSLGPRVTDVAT

The experiment addresses Ubiquitin carboxyl-terminal hydrolase 8 (Homo sapiens) (UniProt P40818). Description: inhibitors of human USP8 deubiquitinase (AID 1645853). As to conditions: purified USP8, Ub-rhodamine cleavage fluorescence, 30 min; at 20 µM; active compounds read high.
Broadly, the inhibition is the relative decrease from the control value, in per cent. In the case of `CC1CCN(C(=O)c2ncn3c2CN(C)S(=O)(=O)c2ccccc2-3)CC1`, the inhibition is 6.05%.
As for `COc1ccc(CC(=O)Nc2cnc(-c3ccccc3)nc2)cc1`, the inhibition is -7.3%.
Take `CC1CCc2c(sc3ncnc(OCc4cccc([N+](=O)[O-])c4)c23)C1` (centres undefined): the inhibition was -36.3%.
With `O=C(NC1CCCCC1)c1ccc2c(=O)nc3c(-c4ccccc4F)n[nH]n3c2c1`, the inhibition is 49.8% (active).
The same measure for `O=C(NCCc1c[nH]c2ccccc12)c1cc2cc(Cl)ccc2o1`: 16.2%; for `COc1cccc(CNC(=O)c2ccc(-c3cncnc3)nc2)c1`: -15.9%; for `O=C1NC(c2ccccc2)=N/C1=C/c1ccc(F)cc1`: -0.962%.
In the case of `COc1cccc(NC(=O)c2nnn(Cc3nc(-c4cccc(C)c4)oc3C)c2N)c1`, the inhibition was -2.67%.
Consider `CCCCc1nc2sc3c(SCC(=O)NCc4ccccc4)ncnc3c2c2c1CCC2`, for which the inhibition is -1.42%.
The same measure for `CCOc1cc(S(=O)(=O)Nc2ccc3cn[nH]c3c2)ccc1Cl`: 22.3%; for `CCCc1noc(-c2ccc(-n3ncc(C(=O)N4CCOCC4)c3C)nc2)n1`: 0.113%; for `CCOc1ccccc1NC(=O)Nc1cc(-c2nc3ccccc3o2)ccc1OC`: 21.7%.
As to `CCc1cc(=O)n(CC(=O)Nc2cc(C)on2)c(-c2ccccc2)n1`, the inhibition was -44.3%.
The same measure for `O=C(CSc1ncn[nH]1)NCc1ccc2c(c1)OCO2`: 19.2%; for `O=C(NC1CC2(CCOCC2)Oc2ccccc21)c1[nH]ncc1Cl` (centres undefined): 3.95%.
`CCn1c(-c2ccccc2)c(C(=O)COC(=O)C(NC(=O)c2ccccc2)C(C)C)c2ccccc21` (centres undefined): the inhibition is 13.1%.
The same measure for `CCN(C(=O)CSc1nnc(-c2ccncc2)o1)c1ccccc1`: 14.4%; for `O=C(Cc1csc(NC(=O)c2ccc(=O)[nH]c2)n1)NCc1ccco1`: -11.3%.
For `CN1CCN(c2ncc(NC(=O)c3ccc(C(F)(F)F)cc3)cn2)CC1`, the inhibition was -15.2%.
Turning to `CC1(C)CC(=O)c2ccc(OCC(=O)Nc3ccccc3)cc2O1`, the inhibition was 5.38%.
The same measure for `CC(=O)c1ccc(NC(=O)Cn2c(=O)n(-c3ccccc3)c3ncccc32)cc1`: 10.4%; for `Cc1cc(NC(=O)COC(=O)c2cccc(C)c2O)ccc1Br`: 0.58%.
As for `c1ccc(CN2CCCC(c3nc(-c4cccnc4)n[nH]3)C2)cc1` (centres undefined), the inhibition is -0.172%.
With `CCc1cccc(C)c1NC(=O)Cn1nc2ccc(C(=O)NCc3ccccc3)cn2c1=O`, the inhibition is 74.5% (active).
Regarding `N#Cc1cccc(CSc2ncnc(N)n2)c1`, the inhibition is 18.1%.
The same measure for `O=C(COc1ccccc1)Nc1cnc(-c2cccc(Cl)c2)nc1`: 60.7% (active); for `COc1ccc(-c2noc(-c3cccc(OCC(=O)NC(C)C)c3)n2)cc1`: -16.3%.
As for `CCOc1ccc(Nc2nc(O)c(CC(=O)Nc3cccc(C)c3)s2)cc1`, the inhibition is 29.3%.
The same measure for `Cc1nc(-c2ccc(C(=O)NCc3ccc4c(c3)OCO4)cc2)cs1`: 7.04%.
On to `Cc1cccc(N2CCN(S(=O)(=O)c3c[nH]c(-c4nnc(C)o4)c3)CC2C)c1` (centres undefined), for which the inhibition is 12.2%.
The same measure for `Oc1cccc2nc3c(O)cccc3nc12`: 94.4% (active); for `O=C(CSc1nnc(-c2ccncc2)o1)Nc1cccc(Cl)c1`: 4.92%.
In the case of `O=C(NCC1CC1)[C@H]1C[C@@H]2CN(CC3CC3)C[C@H]1O2`, the inhibition was -27.5%.
Regarding `COc1ccc(C2CC(=O)c3cnc(NCc4ccco4)nc3C2)c(OC)c1` (centres undefined), the inhibition is -0.335%.
On to `COc1ccc(C(=O)NCC(c2cccnc2)S(=O)(=O)c2ccc(C)cc2)cc1OC` (centres undefined), for which the inhibition was -8.69%.
The same measure for `O=C(O)CC1(CC(=O)Nc2ccc(Oc3ccccc3)cc2)CCCC1`: 33% (active); for `Cc1ccc(Nc2nc(O)c(CC(=O)Nc3ccc(C(C)C)cc3)s2)cc1C`: -0.936%.
Consider `CC(=O)N[C@@]12CN(C)CC[C@@H]1[C@@H](c1ccccc1)N(CC(=O)Nc1cc(F)ccc1C)C2`, for which the inhibition is -5.94%.
With `N#Cc1ccccc1Cn1c(=O)n(CCCC(=O)NCc2ccc(F)cc2)c(=O)c2ccccc21`, the inhibition was 15.6%.
As to `O=C(CSc1n[nH]c(-c2cccnc2)n1)Nc1ccc(Cl)cc1`, the inhibition was -5.47%.
The same measure for `CN(C)S(=O)(=O)N1CCOC(c2cncc(-c3cccc(F)c3)n2)C1` (centres undefined): -2.26%; for `CC1=C(C(=O)Nc2ccc(C)cc2C)C(c2cccs2)n2c(nc3ccccc32)N1` (centres undefined): 31.4% (active).
Take `CSCCC(NC(=O)C1CCCC1)c1nc2ccccc2[nH]1` (centres undefined): the inhibition was -5.64%.
Turning to `CCCNc1cc(N2CCCC(CCC(=O)N3CCC(C)CC3)C2)ncn1` (centres undefined), the inhibition was -110%.
On to `Cn1c(=O)c(N2CCC(C(=O)NCc3ccc(F)cc3)CC2)nc2cccnc21`, for which the inhibition is 7.77%.
The same measure for `CCOC(=O)C1=C(CN2CCN(c3ccccc3OC)CC2)NC(=O)NC1c1cccc(OC)c1OC` (centres undefined): -6.79%.
For the compound `COc1ccc(CC2c3cc(OC)c(OC)cc3CCN2C(=O)c2ccc(C)c(Cl)c2)cc1OC` (centres undefined), the inhibition was 36.3% (active).
In the case of `Cc1cc(C)c2nc3c(cc2c1)CN(Cc1ccco1)C(=O)O3`, the inhibition was 75.7% (active).
For the compound `Cc1ccc(CNC(=O)c2nc(-c3cn(-c4ccc(Br)cc4)nc3C)no2)o1`, the inhibition is 13.8%.
The same measure for `O=C(NCCc1cccnc1)c1ccn(-c2ccc3ccccn23)n1`: -25.8%; for `COc1cccc(CNC(=O)c2nnn(CC(=O)Nc3cc(C)ccc3C)c2N)c1`: 67.9% (active).
`COc1ccc2c(c1)c(N1CCCC1=O)c(C(=O)NCc1ccccn1)n2C`: the inhibition was -0.85%.
The same measure for `COc1cccc(NC(=O)Nc2nccn(-c3ccccc3)c2=O)c1`: 5.06%.
The same measure for `CC1Oc2ccccc2N(Cc2nc(-c3cccc(F)c3)no2)C1=O` (centres undefined): -3.17%; for `Cc1ccc(NC(=O)Cc2sc(Nc3ccc(C)cc3)nc2O)cc1`: 35.4% (active); for `Cc1nn(C)c(C)c1CNC(=O)c1cc2cn(C3CCCC3)cc2s1`: -141%.
The same measure for `Cc1ccc2c(c1)CN(S(C)(=O)=O)CC1(CCN(CC(=O)N3CCCCC3)CC1)O2`: 0.0399%; for `O=c1c2ccccc2n(Cc2ccccc2Cl)c(=O)n1Cc1ccco1`: -2.33%; for `COc1cccc(-n2c(=O)c(C(=O)NC(C)c3ccccc3)c(O)c3cccnc32)c1` (centres undefined): 81.5% (active).
Regarding `C#CCOc1ccc(CN2CCc3nc(-c4cccnc4)[nH]c(=O)c3C2)cc1OC`, the inhibition is 13.3%.
The same measure for `O=S(=O)(c1ccccc1)N1CCCCCC1C1CCN(Cc2nc(C3CC3)no2)CC1` (centres undefined): -3.93%; for `O=C(c1ccccc1)N1CCCCCC1C1CCNCC1` (centres undefined): -4.33%; for `COC(=O)C1CCN(C(=O)CC[C@H]2CNC(=O)[C@@H]3[C@@H](CCN3Cc3ccc(C)cc3)N2C)CC1`: 35.8% (active).
With `COc1ccc(CC(=O)Nc2ccc3c(c2)CCC3)cc1S(=O)(=O)N1CCOCC1`, the inhibition was 0.366%.
The same measure for `CCc1cc(C2CCCN2C(=O)c2cc(-c3ccccc3F)no2)on1` (centres undefined): 0.852%; for `C#CCOc1ccc2ccccc2c1CN1CCc2ccccc2C1`: 41.1% (active); for `CN(c1ccccc1)c1nc(=O)n(CC(=O)Nc2ccc3c(c2)OCCO3)c2ccccc12`: -40.3%.
Consider `O=C(CN1CCN(CC(=O)Nc2ccc3c(c2)OCO3)CC1)Nc1ccc(F)cc1`, for which the inhibition is 38.1% (active).
Consider `CC(C)N(C(=O)CSc1nc2ccc([N+](=O)[O-])cc2s1)C(C)C`, for which the inhibition is 49.5% (active).
On to `CN1[C@@H](CCC(=O)N2CCOCC2)CNC(=O)[C@@H]2[C@H]1CCN2C1CCCCC1`, for which the inhibition was 2.93%.
The same measure for `CCc1nnsc1C(=O)N1CCOC(c2cccc(N(C)C)n2)C1` (centres undefined): 11.8%; for `N#Cc1cccc(S(=O)(=O)c2c[nH]c3ccc(Cl)cc3c2=O)c1`: 46.9% (active); for `Cc1nn(CC(=O)c2cc(C)n(-c3ccc4c(c3)OCO4)c2C)c(C)c1[N+](=O)[O-]`: 58.8% (active).
The same measure for `O=C(Nc1ccccc1F)NC1CCCN(c2cc(-c3ccncc3)[nH]n2)C1` (centres undefined): -92%; for `Cc1ccc(NC(=O)CCn2cnc3c2c(=O)n(C)c(=O)n3C)cc1`: -3.63%; for `O=C(NCc1ccccc1)c1c(O)c2cnn(Cc3ccccc3)c2[nH]c1=O`: 0.46%.
The same measure for `COc1cc(C2CCN(S(=O)(=O)c3cccc(C#N)c3)CC2)on1`: -4.99%.
For `Cn1nc(C2CCN(Cc3ccc4c(c3)CC(C)(C)O4)CC2)c2nccnc21`, the inhibition is -31%.
Consider `FC(F)(F)c1ccc(-c2cnc([C@@H]3COCCN3C3CCOCC3)[nH]2)cc1`, for which the inhibition was 2.96%.
The same measure for `O=C(Cc1cccc(F)c1)NC1(c2nc(C3CC3)no2)CCCCC1`: 5.33%.
Turning to `CCOC(=O)c1c(NC(=O)c2ccco2)sc(Cc2ccc3c(c2)OCO3)c1C`, the inhibition is 20.7%.
For the compound `COc1cc2c(cc1OC)CN(C(=O)c1cc(=O)c3ccccc3o1)CC2`, the inhibition was 3.84%.
Take `Cc1ccc(-n2c(C)nnc2SCC(=O)NC2CC2)cc1`: the inhibition is 1.76%.
Regarding `O=C(COc1cccc2ccc(N3CCC(Cc4ccccc4)CC3)nc12)NCc1ccc(F)cc1`, the inhibition is 65.7% (active).
The same measure for `CC(C)NC(=O)c1cccc(-n2cnnn2)c1`: -259%; for `CCC(=O)Nc1nc2cc(NC(=O)c3ccc(OC)cc3)ccc2s1`: 47.8% (active); for `Cc1ccc(S(=O)(=O)Oc2cccnc2)c(C)c1F`: 10.5%.
The same measure for `COCCN1Cc2c(C(=O)N3CCCCC3)ncn2-c2ccccc2S1(=O)=O`: -27.7%.
The same measure for `O=C(NCc1ccncc1)c1nnn(-c2ccc(F)cc2)c1-c1ccncc1`: 5.41%.

Source of the values: PubChem BioAssay AID1645853 (Buhrlage Lab, Dana-Farber Cancer Institute and Novartis …, 2021).
